# Only some compounds are listed: those with a hit (about 3.3% of all), similar ones and a draw of the others.
# BoNT-F LC inh: blocks Botulinum neurotoxin F light chain protease. hit rate 0.22% among 360,000. Multiplex microsphere protease cleavage assay, flow cytometry. AID 588497. inhibition, % at 10 µM; in the data active means inhibition above about 35%, passing the limit was not always enough; inconclusive means no clear call, values can overlap the other calls; further: plate controls were buffer without enzyme for full effect and enzyme alone for no effect
# SSB-PriA inh: K. pneumoniae PriA-SSBct interaction inhibition | AlphaScreen SSBct-PriA binding, biotinylated peptide | inhibition, % at 33 µM | hit rate 0.6% among 430,000; in the data active means inhibition mostly above about 37%, no sharp cut-off; inactive means mostly below about 20%;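 further: plate controls were negative control peptide for no effect and reference peptide for full effect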
# Anthrax LF prot: anthrax lethal factor protease inhibition; P15917; multiplex microsphere protease cleavage assay, LF; inhibition, % at 10 µM; hit rate 0.12% among 360,000; further: plate controls were buffer without enzyme for full effect and enzyme alone for no effect
# Target sequence (P15917 whole entry, looked up): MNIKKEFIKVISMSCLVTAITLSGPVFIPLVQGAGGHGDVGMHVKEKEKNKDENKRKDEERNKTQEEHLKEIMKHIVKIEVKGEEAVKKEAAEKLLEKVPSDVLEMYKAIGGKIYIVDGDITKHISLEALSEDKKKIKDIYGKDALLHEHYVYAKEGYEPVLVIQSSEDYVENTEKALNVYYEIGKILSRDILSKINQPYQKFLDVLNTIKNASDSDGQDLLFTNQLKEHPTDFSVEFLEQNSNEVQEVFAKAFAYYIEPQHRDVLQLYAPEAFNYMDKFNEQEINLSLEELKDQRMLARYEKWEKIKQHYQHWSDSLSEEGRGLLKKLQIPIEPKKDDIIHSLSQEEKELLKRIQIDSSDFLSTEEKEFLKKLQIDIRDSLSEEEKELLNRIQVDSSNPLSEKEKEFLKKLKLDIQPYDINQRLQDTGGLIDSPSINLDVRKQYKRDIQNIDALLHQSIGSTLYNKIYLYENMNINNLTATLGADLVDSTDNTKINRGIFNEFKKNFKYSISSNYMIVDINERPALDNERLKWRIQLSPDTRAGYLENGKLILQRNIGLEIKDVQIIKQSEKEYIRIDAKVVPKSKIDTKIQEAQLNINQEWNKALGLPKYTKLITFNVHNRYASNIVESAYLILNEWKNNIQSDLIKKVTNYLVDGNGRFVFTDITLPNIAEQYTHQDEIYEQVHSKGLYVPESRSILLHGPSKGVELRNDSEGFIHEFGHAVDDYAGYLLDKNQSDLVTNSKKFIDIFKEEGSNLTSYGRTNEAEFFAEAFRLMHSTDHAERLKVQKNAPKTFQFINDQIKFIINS
# BoNT-A LC inh2: inhibitors of Botulinum neurotoxin A light chain protease | hit rate 0.17% among 360,000 | multiplex microsphere protease substrate cleavage, flow cytometry | AID 588499 | inhibition, % at 10 µM; further: plate controls were buffer without enzyme for full effect and enzyme alone for no effect
# MazF activator: MazEF (E. coli) toxin RNase activation | activation, % at 20 µM | FAM/BHQ RNA-DNA oligo cleavage fluorescence, 5 h | P0AE70 | AID 504720 | hit rate 0.32% among 350,000; in the data active means activation above about 50%
# Bead autofluor: compound fluorescence in toxin protease inhibitor counterscreen; hit rate 3.1% among 360,000; AID 624483; fluorescence intensity (no concentration beside the values); compound autofluorescence counterscreen, microsphere flow cytometry; hits give high values; in the data active means fluorescence intensity above about 16000; inconclusive means no clear call, values can overlap the other calls
# The depositor's hits bear a star; i = inactive; ? = inconclusive; nt = no result given. Unless noted, no stated cut-off is given here; in the data, active means inhibition above about 30%; inconclusive means no clear call, values can overlap the other calls; inactive means below that.
SMILES,BoNT-F LC inh,SSB-PriA inh,Anthrax LF prot,BoNT-A LC inh2,MazF activator,Bead autofluor
CCCCCn1c(SCC(=O)OCC)nc2cc(C(=O)NCc3ccco3)ccc2c1=O,-10,0,-6,-6,-1,21498*
O=C(c1cccs1)n1nc(-c2ccc(Cl)cc2)nc1NCc1ccco1,-10,-20,4,0,-3,6121
CCCCOC(=O)CCc1nc2ccccc2[nH]c1=O,12,-2,3,9,5,18710*
COc1ccccc1OCCCn1c(=O)sc2ccccc21,-3,-25,-5,?,-2,20682*
CC(C)C(=O)Nc1ccc(Cc2ccc(NC(=O)C(C)C)c(O)c2)cc1O,-2,-3,-2,0,-6,16658*
CC(=O)N1CCC(=NNS(=O)(=O)c2ccc(C)c([N+](=O)[O-])c2)CC1,-5,-13,10,-2,46,10339
Cc1cc2ccccc2c(=O)n1CC(=O)NCC(=O)N1CCN(c2cccc(Cl)c2)CC1,-1,2,-3,?,5,20243*
CCOc1ccc(C2C(=O)N(C3CCCCC3)CC(=O)N2CC2CCCO2)cc1OC (centres undefined),-14,-2,0,-1,-4,11195
O=C(NCCn1nc(-c2ccncc2)cc1C1CC1)Nc1cccs1,nt,11,nt,nt,nt,nt
O=S(=O)(NCC1CCCO1)c1ccc(S(=O)(=O)N(Cc2ccc(F)cc2)C2CCCCC2)cc1 (centres undefined),5,-12,0,2,-6,21632*
C[C@@H]1CN([C@@H](C)CO)C(=O)CCCn2nncc2CO[C@H]1CN(C)S(C)(=O)=O,-3,nt,8,0,-6,3765
COc1ccc(S(=O)(=O)Cc2ccccc2)cc1N,-5,-8,0,-2,-4,23710*
Cc1c(NC(=O)NCc2ccccc2)c(=O)n(-c2ccccc2)n1C,2,3,-2,2,-1,22336*
CCCCn1nnnc1NCc1cccs1,7,-11,-1,3,4,19115*
Oc1ccccc1OCc1nc2ccccc2s1,0,-14,-4,2,1,22098*
CCOc1cn2c(cc1=O)C(=O)N(CCNC(=O)c1ccc(C(C)(C)C)cc1)CC2,nt,-23,nt,nt,nt,nt
c1ccc(-c2nc3ccccc3[nH]2)cc1,-4,-12,-6,-1,-18,5600
CCOC(=O)CSc1nc2cc3c(cc2cc1C)OCO3,-4,-6,-1,0,-1,4606
CS(=O)(=O)N1N=C(c2ccccc2)CC1c1ccc2nccnc2c1 (centres undefined),10,-7,1,3,-1,10220
CCOC(=O)N1CCC(NC(=O)c2cc(S(=O)(=O)N3CCOCC3)ccc2F)CC1,0,-11,1,-1,6,20906*
CN1CCN(C(=O)c2ccc3c(=O)n(Cc4ccc(Cl)cc4)c(=S)[nH]c3c2)CC1,-2,12,-2,-1,-4,20632*
CC(OC1=CC(=O)CCC1)C(=O)c1ccccc1 (centres undefined),3,-8,0,2,0,20377*
COC(=O)c1cc(NC(=O)CSc2nncn2C)cc(C(=O)OC)c1,1,0,-2,-1,5,20871*
NS(=O)(=O)c1ccc(CNC(=S)Nc2ccc(Cl)c(Cl)c2)cc1,-1,-11,-4,-1,7,4819
O=C(Cn1c(C(F)(F)F)nc2ccccc21)NCCN1CCCC1,-3,-72,-5,3,-2,22679*
SMILES,BoNT-F LC inh,SSB-PriA inh,Anthrax LF prot,BoNT-A LC inh2,MazF activator,Bead autofluor
O=C(NC12CCC(O)C(SC1)/C2=N/O)c1ccccc1 (centres undefined),7,nt,-11,4,-2,19906*
COc1nc(N)c(S(=O)(=O)c2ccccc2C)cc1C#N,10,-16,-6,9,-14,19846*
CC(=O)c1ccc(NC(=O)C(C)Cn2nc(C)c(C)c2C)cc1 (centres undefined),nt,-10,nt,nt,nt,nt
Cc1ccc(NC(=O)Cn2nnc(C(=O)NCc3ccccc3)c2N)cc1C,-4,-17,0,-3,-11,23778*
COc1cc(C(=O)N2CCN(C(=O)C(Cc3cc(C)ccc3C)NC(C)=O)CC2)cc(OC)c1OC (centres undefined),1,-1,-3,3,4,22028*
Cc1nc2cc(NC(=O)C3CN(C(=O)COc4ccccc4F)C3)ccc2s1,nt,-14,nt,nt,nt,nt
CS(=O)(=O)N1C2CCC1CC(NC(=O)c1cc(-c3ccco3)[nH]n1)C2 (centres undefined),nt,5,nt,nt,nt,nt
Cc1ccccc1OCCN1CCCC1,?,-10,0,-1,2,4358
CCOC(=O)c1c(NC(=O)C(C)Sc2ncnc3ccccc23)sc2c1CCCC2 (centres undefined),nt,-12,nt,nt,nt,nt
CCCCS(=O)(=O)NCCCn1ccc2cccnc21,nt,-4,nt,nt,nt,nt
COc1ccc(S(=O)(=O)NC[C@H]2CCS(=O)(=O)C2)cc1OC,nt,-3,nt,nt,nt,nt
CCC1CCc2c(c3ccccc3[nH]c2=O)O1 (centres undefined),-3,87*,-2,0,-13,2858
Cc1ccnc(NS(=O)(=O)c2ccc(NC(=O)[C@H](C)n3nc(-c4ccccc4)ccc3=O)cc2)n1,nt,1,nt,nt,nt,nt
O=C(Nc1ccon1)C(Sc1ccccc1)c1ccccc1 (centres undefined),1,-7,-3,?,-3,23273*
CCOC(=O)c1ccc2nc(NC(=O)Cc3cccc4ccccc34)sc2c1,nt,-6,nt,nt,nt,nt
IC12CC3CC(CC(C3)C1)C2,nt,1,nt,nt,nt,nt
CCOc1ccc(NC(=O)CC2C(=O)N(c3ccccc3)C(=O)N2Cc2ccccn2)cc1 (centres undefined),5,-8,-1,?,4,22858*
O=S(=O)(c1ccc(Cl)cc1)N1CCCc2ccccc21,-13,-64,-5,0,2,3196
CC1CCCN(CCOCCOc2ccc(Br)cc2Cl)C1 (centres undefined),6,-11,0,1,5,2691
COc1cc(Br)cc(CN2CCN(C)CC2)c1O,6,-23,0,?,1,22111*
CCc1sc(C(=O)Nc2nc(-c3ccccn3)cs2)cc1C,-29,13,4,3,13,2631
CC1(C)NC(=O)N(CCOCCOc2ccccc2)C1=O,8,-19,2,0,7,4105
O=C(OCc1ccccc1)N1CCC2CC1c1cc(N3CCCCC3)ccc12 (centres undefined),-5,7,-13,-1,1,3596
O=C1C(=O)N(CCN2CCOCC2)C(c2ccccn2)C1=C(O)c1ccccc1 (centres undefined),nt,-11,nt,nt,nt,nt
CCOc1ccc(-c2cc(CCCC(=O)NCCc3ccc(OC)c(OC)c3OC)no2)cc1,-1,-11,-2,0,0,22608*
CN(Cc1ccccc1)Cc1nc2c([nH]1)c(=O)[nH]c(=O)n2C,-2,-9,-3,-1,8,16968*
COc1ccc(-c2csc(NC(=O)c3ccc(Br)cc3)n2)cc1,nt,-10,nt,nt,nt,nt
